Potency, outcome and activation data for eight molecules are collected here from PubChem BioAssay (Tox21).

Inconclusive results are not listed. Unmarked numbers belong to inactive results. Calls of active or inactive are those of the source. Unless noted, calls come from the whole dose curve; as a rule, active = well fitted curve in the direction sought with a large enough effect in the repeat runs; inconclusive = weak or mixed curves; inactive = no such curve, though single readings can be large; an effect the other way counts as inactive or inconclusive.

Test [1] can be described thus: qHTS assay to identify small molecule antagonists of the thyroid receptor (TR) signaling pathway (AID 743065). Note: nearly all actives have a fitted effect of over 55% in size. Summed up:
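GH3.TRE-Luc rat pituitary cells (two TREs driving luciferase) were dosed with compound, then stimulated with 1 nM T3 (final) for 23.5 h at 37 C. ONE-Glo luminescence was the read-out, with CellTiter-Fluor fluorescence as the cytotoxicity counter-screen.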
For orientation: Quantitative high-throughput screening tests each substance at several concentrations.

The test system of test [2] is thyroid hormone receptor (rat, GH3 cells). Kind of test: qHTS assay to identify small molecule agonists of the thyroid receptor (TR) signaling pathway (AID 743066; calls by dose curve).
The target in test [3] is Estrogen receptor (Homo sapiens) (UniProt P03372). Kind of test: qHTS assay to identify small molecule antagonists of the estrogen receptor alpha (ER-alpha) signaling pathway (AID 743069; active = well fitted curve in the direction sought with a large enough effect in the signal ratio in the repeat runs, not every such curve was filed as active; the % refers to the signal ratio). A digest of the protocol: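 Reporter cells (ER-alpha-bla, HEK293 background) are conditioned overnight in stripped-serum medium (2% charcoal-stripped FBS). Compound and 17beta-estradiol exposure runs 18 hr at 37C, 5% CO2.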

The nature of test [4]: qHTS assay to identify small molecule antagonists of the estrogen receptor alpha (ER-alpha) signaling pathway - cell viability counter screen (AID 743074; calls by dose curve;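 note: HEK293 cells carrying ER-alpha-UAS-bla reporter stimulated with 17beta-estradiol; nearly all actives have a fitted effect of over 45% in size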).
In test [5] the target is Estrogen receptor (Homo sapiens) (UniProt P03372). Kind of test: qHTS assay to identify small molecule agonists of the estrogen receptor alpha (ER-alpha) signaling pathway (AID 743075; calls by dose curve;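 note: HEK293 GripTite cells with ER-alpha and UAS-driven beta-lactamase reporter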).
Test [6] has the same target. Kind of test: qHTS assay to identify small molecule agonists of the estrogen receptor alpha (ER-alpha) signaling pathway using the BG1 cell line (AID 743079). For all read-outs here: nearly all actives have a fitted effect of over 20% in size. Note: potency is the fitted concentration of half-maximal effect. The settings on record: BG1Luc4E2 cells, ERE-luciferase agonist, 22 h; for activation: at 70.3 µM (top of the series).
A short description of test [7]: qHTS assay to identify small molecule antagonists of the estrogen receptor alpha (ER-alpha) signaling pathway using the BG1 cell line (AID 743080; calls by dose curve;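 note: BG1 cells stimulated with 17beta-estradiol alongside compound; nearly all actives have a fitted effect of over 25% in size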). A digest of the protocol: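 BG1Luc4E2, endogenous ER-alpha, 4xERE-luc; 5 d charcoal-stripped FBS, phenol red free; 24 h plating; cpd + 17beta-estradiol 21.5 h, 37 C/5% CO2; CellTiter-Fluor viability 30 min, then ONE-Glo luciferase 30 min RT.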

A short description of test [8]: qHTS assay to identify small molecule antagonists of the estrogen receptor alpha (ER-alpha) signaling pathway using the BG1 cell line - cell viability counter screen (AID 743081).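 Note: compound given together with 17beta-estradiol as the ER stimulus; nearly all actives have a fitted effect of over 45% in size.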
A further test deals with Aromatase (Homo sapiens) (UniProt P11511). Put plainly: qHTS assay to identify aromatase inhibitors (AID 743083). Note: nearly all actives have a fitted effect of over 55% in size.
Test [9] is described as follows: qHTS assay to identify aromatase inhibitors - cell viability counter screen (AID 743084).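 Note: cells stimulated with testosterone during compound exposure; nearly all actives have a fitted effect of over 55% in size.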
The target in test [10] is Aryl hydrocarbon receptor (Homo sapiens) (UniProt P35869). Put plainly: qHTS assay to identify small molecule that activate the aryl hydrocarbon receptor (AhR) signaling pathway (AID 743085).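 For activation: HG2L7.5c1 human HepG2 liver cells with stably integrated DRE-driven firefly reporter.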 Note: nearly all actives have a fitted effect of over 15% in size. Note: potency is the fitted concentration of half-maximal effect. Summed up: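 Luminescence (ONE-Glo) from a dioxin-responsive-element luciferase reporter in HG2L7.5c1 HepG2 cells after 24 hr compound exposure at 37C; viability measured by CellTiter-Fluor fluorescence beforehand.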

Test [11] can be described thus: qHTS assay to identify small molecule that activate the aryl hydrocarbon receptor (AhR) signaling pathway - cell viability counter screen (AID 743086).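 Note: HepG2 liver cells carrying the AhR DRE luciferase reporter; nearly all actives have a fitted effect of over 45% in size.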 Summed up:
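HepG2-AhR-luc (HG2L7.5c1) cells, 4000/well, treated 24 h at 37 C with compound; viability measured as CellTiter-Fluor fluorescence after 30 min in the same wells as the luciferase read.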

Test [12] deals with Peroxisome proliferator-activated receptor gamma (Homo sapiens) (UniProt P37231). Kind of test: qHTS assay to identify small molecule agonists of the peroxisome proliferator-activated receptor gamma (PPARg) signaling pathway (AID 743094; active = well fitted activation curve with a large enough effect in the signal ratio in the repeat runs, not every such curve was filed as active; the % refers to the signal ratio). Summed up:
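Compounds dissolved in DMSO were added to PPARg UAS-bla HEK293H cells for 17 h at 37C, and reporter expression was quantified by fluorescence intensity after 1 h with LiveBLAzer B/G FRET substrate.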

For test [13] the target is unchanged. Put plainly: qHTS assay to identify small molecule antagonists of the peroxisome proliferator-activated receptor gamma (PPARg) signaling pathway (AID 743191; calls by dose curve; note: nearly all actives have a fitted effect of over 30% in size). Summed up:
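GeneBLAzer PPARg UAS-bla HEK293H cells, 5 h post-plating, exposed to compounds 17 h at 37C. LiveBLAzer B/G FRET substrate added for 1 h at room temperature; beta-lactamase reporter read by fluorescence intensity.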

The nature of test [14]: qHTS assay to identify small molecule antagonists of the peroxisome proliferator-activated receptor gamma (PPARg) signaling pathway - cell viability counter screen (AID 743194). Note: nearly all actives have a fitted effect of over 55% in size. The settings on record: Potency: co-treated with 50 nM rosiglitazone. A digest of the protocol: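 Cytotoxicity counter screen in PPARg-bla HEK293H cells, same wells as reporter assay. Compounds plus 50 nM rosiglitazone (final) for 17 h at 37 C, then viability read by CellTiter-Glo luminescence.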

Test [15] in a line: qHTS assay for small molecule agonists of the antioxidant response element (ARE) signaling pathway - cell viability counter screen (AID 743203; calls by dose curve; note: nearly all actives have a fitted effect of over 55% in size). Summed up:
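Following 16 hrs of compound treatment at 37C, HepG2 cells with an ARE-controlled beta-lactamase gene were lysed with CellTiter-Glo. Luminescence was read after 30 min at room temperature.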

Test [16] in a line: qHTS assay for small molecule activators of the heat shock response signaling pathway - cell viability counter screen (AID 743209). Note: nearly all actives have a fitted effect of over 50% in size. A digest of the protocol:
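Readout: CellTiter-Glo luminescence, 30 min at room temperature. System: HSE-bla HeLa cells, 1500/well, plated overnight. Treatment: compounds in DMSO, 5 h at 37 C.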

A short description of test [17]: qHTS assay to identify small molecule agonists of the peroxisome proliferator-activated receptor delta (PPARd) signaling pathway - cell viability counter screen (AID 743211). Note: nearly all actives have a fitted effect of over 55% in size. Summed up:
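Viability was measured as CellTiter-Glo luminescence (30 min, room temperature) in the same wells as the beta-lactamase readout. GeneBLAzer PPARd UAS-bla HEK293H cells received compound after 5 h plating and were incubated 17 h at 37 C.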

Test [18] can be described thus: qHTS assay for small molecule agonists of the antioxidant response element (ARE) signaling pathway (AID 743202; active = well fitted activation curve with a large enough effect in the signal ratio in the repeat runs, not every such curve was filed as active; the % refers to the signal ratio). A digest of the protocol:
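Agonist mode reporter screen: HepG2 cells with ARE-controlled beta-lactamase are incubated with test compounds for 16 h at 37 C, and beta-lactamase activity is measured as fluorescence of cleaved B/G FRET substrate.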

Test [19] can be described thus: qHTS assay for small molecule activators of the heat shock response signaling pathway (AID 743210; active = well fitted activation curve with a large enough effect in the signal ratio in the repeat runs, with a control signal flat, not every such curve was filed as active; the % refers to the signal ratio;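 note: HeLa cells with beta-lactamase reporter driven by heat shock elements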). A digest of the protocol:
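Quantitative high-throughput format using an engineered HeLa line in which heat shock response elements drive beta-lactamase; after 5 h with compound, cells received a B/G FRET substrate and fluorescence was read.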
% is set by controls: 0 for no effect and ±100 for the full control effect.

Sequence of Aromatase (Homo sapiens) (P11511 whole entry, looked up): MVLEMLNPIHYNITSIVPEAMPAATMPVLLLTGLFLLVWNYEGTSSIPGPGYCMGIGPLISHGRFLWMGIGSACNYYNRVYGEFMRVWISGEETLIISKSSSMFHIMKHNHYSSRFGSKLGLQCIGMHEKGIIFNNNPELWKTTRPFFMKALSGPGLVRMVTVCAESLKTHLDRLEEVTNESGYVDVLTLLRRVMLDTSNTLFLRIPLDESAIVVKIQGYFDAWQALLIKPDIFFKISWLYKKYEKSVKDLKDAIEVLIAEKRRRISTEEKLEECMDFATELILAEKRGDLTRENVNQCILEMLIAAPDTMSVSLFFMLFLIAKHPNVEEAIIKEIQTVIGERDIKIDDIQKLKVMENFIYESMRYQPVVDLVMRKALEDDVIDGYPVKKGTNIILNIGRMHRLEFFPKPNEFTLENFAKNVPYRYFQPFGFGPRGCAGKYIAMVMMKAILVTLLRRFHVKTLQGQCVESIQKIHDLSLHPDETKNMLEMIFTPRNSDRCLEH
Sequence of Estrogen receptor (Homo sapiens) (P03372 whole entry, looked up): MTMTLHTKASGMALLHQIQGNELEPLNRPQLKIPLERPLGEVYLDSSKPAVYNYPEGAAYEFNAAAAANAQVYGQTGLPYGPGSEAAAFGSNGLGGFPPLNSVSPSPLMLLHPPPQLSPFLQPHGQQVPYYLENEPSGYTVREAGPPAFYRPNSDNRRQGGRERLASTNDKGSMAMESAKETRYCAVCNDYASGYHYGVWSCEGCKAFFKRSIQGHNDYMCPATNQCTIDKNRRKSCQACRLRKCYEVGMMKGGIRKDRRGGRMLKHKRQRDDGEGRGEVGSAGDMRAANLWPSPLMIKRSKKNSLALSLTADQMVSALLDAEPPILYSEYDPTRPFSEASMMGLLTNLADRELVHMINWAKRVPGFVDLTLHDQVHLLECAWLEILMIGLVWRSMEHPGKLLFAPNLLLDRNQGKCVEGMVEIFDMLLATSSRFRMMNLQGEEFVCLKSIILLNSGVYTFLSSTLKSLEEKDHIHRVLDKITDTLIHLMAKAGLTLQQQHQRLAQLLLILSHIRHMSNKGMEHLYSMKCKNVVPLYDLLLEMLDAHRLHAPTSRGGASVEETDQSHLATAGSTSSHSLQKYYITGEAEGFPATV
Sequence of Aryl hydrocarbon receptor (Homo sapiens) (P35869 whole entry, looked up): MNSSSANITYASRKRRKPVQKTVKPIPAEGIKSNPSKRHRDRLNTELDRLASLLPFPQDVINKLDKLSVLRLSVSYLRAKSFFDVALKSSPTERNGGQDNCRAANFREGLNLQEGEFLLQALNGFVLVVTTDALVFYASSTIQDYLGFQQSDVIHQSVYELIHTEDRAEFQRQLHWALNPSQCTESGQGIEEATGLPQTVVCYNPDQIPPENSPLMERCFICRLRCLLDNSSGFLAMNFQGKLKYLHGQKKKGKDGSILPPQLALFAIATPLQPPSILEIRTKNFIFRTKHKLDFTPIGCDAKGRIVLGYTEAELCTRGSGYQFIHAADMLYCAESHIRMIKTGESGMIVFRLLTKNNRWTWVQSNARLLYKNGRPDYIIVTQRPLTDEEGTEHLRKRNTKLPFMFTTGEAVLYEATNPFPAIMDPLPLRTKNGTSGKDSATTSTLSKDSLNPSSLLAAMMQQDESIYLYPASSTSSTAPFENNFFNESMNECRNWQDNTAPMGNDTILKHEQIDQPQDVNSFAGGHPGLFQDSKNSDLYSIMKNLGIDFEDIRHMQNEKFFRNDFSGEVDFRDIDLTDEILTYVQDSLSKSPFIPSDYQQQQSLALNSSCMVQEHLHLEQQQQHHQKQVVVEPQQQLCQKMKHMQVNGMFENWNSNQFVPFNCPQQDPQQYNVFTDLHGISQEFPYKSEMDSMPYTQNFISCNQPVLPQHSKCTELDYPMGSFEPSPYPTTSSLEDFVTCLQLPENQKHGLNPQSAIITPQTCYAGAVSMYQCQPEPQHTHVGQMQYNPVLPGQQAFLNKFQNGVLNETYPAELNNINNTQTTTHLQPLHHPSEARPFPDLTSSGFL
Sequence of Peroxisome proliferator-activated receptor gamma (Homo sapiens) (P37231 whole entry, looked up): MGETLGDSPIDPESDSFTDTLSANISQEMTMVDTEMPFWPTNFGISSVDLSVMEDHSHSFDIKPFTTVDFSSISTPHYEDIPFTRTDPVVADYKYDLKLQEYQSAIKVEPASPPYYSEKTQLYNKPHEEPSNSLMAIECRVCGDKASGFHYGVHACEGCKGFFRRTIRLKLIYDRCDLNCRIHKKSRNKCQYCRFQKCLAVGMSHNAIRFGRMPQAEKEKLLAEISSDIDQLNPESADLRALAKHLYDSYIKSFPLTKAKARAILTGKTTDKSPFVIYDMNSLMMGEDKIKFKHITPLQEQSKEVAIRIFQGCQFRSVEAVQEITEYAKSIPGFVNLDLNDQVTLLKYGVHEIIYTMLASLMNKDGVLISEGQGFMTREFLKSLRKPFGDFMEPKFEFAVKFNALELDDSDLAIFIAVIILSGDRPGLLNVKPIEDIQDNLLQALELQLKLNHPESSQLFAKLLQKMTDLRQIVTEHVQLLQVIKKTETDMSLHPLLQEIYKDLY

As to `C[N+](=O)[O-]`, the Potency entry in [1], in test [2], in test [3], in [5], in test [7] and in [8] was “inactive” throughout. The Potency result (with Aromatase (Homo sapiens); in [9]; in test [10]; in test [13]; in test [14]; in test [15]) was “inactive” each time. The Potency result in [16] and in test [17] was “inactive” each time. In addition, the molecule was called inactive in test [4], in [11] and in test [12]. The activation in test [6] is 0.916%.
On to `N#CC(Cl)(Cl)Cl`, for which the Potency entry in test [1], in test [2], in [3], in test [5], in [7] and in [8] was “inactive” each time. Further, the Potency result (with Aromatase (Homo sapiens); in test [9]; in test [10]; in test [13]; in test [14]; in test [18]) was “inactive” throughout. For the same molecule, the Potency entry in test [17] is “inactive”. Also, the molecule was called inactive in test [4], in test [11] and in test [12]. Besides, the activation in test [6] is -6.23%.
As for `CCCCCCI`, the Potency result in test [1], in [2], in [3], in [5], in test [7] and in test [8] was “inactive” throughout. Further, the Potency entry (with Aromatase (Homo sapiens); in test [9]; in [10]; in test [13]; in test [14]; in test [18]) was “inactive” throughout. Further, the Potency result in test [15], in test [16] and in test [17] was “inactive” throughout. The result in [4], in test [11] and in [12] was inactive. Also, the activation in test [6] is 1.45%.
`ClC(Br)Br`: the Potency result in test [1], in [2], in test [3], in [5], in [7] and in [8] was “inactive” in each case. Also, the Potency result (with Aromatase (Homo sapiens); in [9]; in test [10]; in test [13]; in test [18]; in test [15]) was “inactive” throughout. Further, the Potency result in test [16] and in test [17] was “inactive” each time. Moreover, the call in [4], in [11], in test [12] and in test [19] was inactive. Besides, in test [6], the activation was 1.01%.
With `COP(=S)(OC)Oc1c(Cl)cc(C)cc1Cl`, the Potency result in test [1], in test [2], in [3], in test [5], in test [7] and in test [8] was “inactive” throughout. In addition, the Potency result (in the test with Aromatase (Homo sapiens); in test [9]; in [13]; in test [18]; in [17]) was “inactive” throughout. For the same molecule, the result in test [4], in test [11], in test [12] and in [19] was inactive. Besides, the Potency in [6] was 30.6 µM (active); in [10], 48.6 µM (active).
For `Nc1ccccc1Cl`, the Potency result in test [1], in test [2], in test [3], in [5], in test [7] and in [8] was “inactive” in each case. The Potency entry (in the test with Aromatase (Homo sapiens); in [9]; in test [10]; in [13]; in test [14]; in [18]) was “inactive” each time. The Potency entry in [15], in test [16] and in [17] was “inactive” in each case. The molecule was called inactive in test [4], in test [11], in test [12] and in test [19]. For the same molecule, the activation in test [6] was -8.6%.
Regarding `CC(C)CP(=S)(S)CC(C)C`, the Potency result in [1], in [2], in [3], in test [5], in [7] and in [8] was “inactive” each time. For the same molecule, the Potency entry (in the test with Aromatase (Homo sapiens); in [9]; in test [10]; in test [14]; in test [18]; in test [15]) was “inactive” throughout. The Potency result in [16] and in test [17] was “inactive” in each case. For the same molecule, the molecule was classed as inactive in test [4], in [11], in test [12] and in test [19]. Besides, the activation in test [6] is -12.9%.
In the case of `CCCCc1c(C)nc(NCC)[nH]c1=O`, the Potency entry in [1], in [2], in test [3], in test [5], in test [7] and in [8] was “inactive” in each case. The Potency entry (in the test with Aromatase (Homo sapiens); in test [9]; in [10]; in [13]; in [18]; in [15]) was “inactive” in each case. In addition, the Potency entry in [16] and in test [17] was “inactive” throughout. Further, the call in test [4], in test [11], in test [12] and in test [19] was inactive. The activation in [6] is 0.176%.
